# Measured values from the supplement of paper PMC10646978.
# ± gives the standard deviation.
# Tests used:
# Settings in all cases: modulator concentration 10 µM
# [1] = test system: RAW-Dual (murine macrophage reporter line); experiment: NF-kB reporter (SEAP) activity fold change vs agonist alone; higher = enhanced NF-kB activity
# Method in brief: (§1)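 In 384-well plates holding 50 000 RAW-Dual murine macrophage reporter cells per well, compound at 10 μM final was pre-incubated for 1 hour at 37 °C, after which a PRR agonist was added overnight. Supernatant SEAP read with QUANTI-Blue at 620 nm absorbance reported NF-κB, and Lucia luciferase read with QUANTI-Luc luminescence reported IRF. Fold change values come from dividing each reporter signal by the mean of agonist-only control wells on the same plate, averaged over replicate plates with propagated errors.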
# [2] = test system: RAW-Dual (murine macrophage reporter line); experiment: IRF reporter (Lucia luciferase) activity fold change vs agonist alone; higher = enhanced IRF activity
# Method in brief: as §1
# [3] = test system: RAW-Dual (murine macrophage reporter line); experiment: viability score (confluency relative to resting cells, overnight) (fraction); higher = more viable, active = viable (0.7 or more)
# Method in brief: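 A compound met the cutoff when both of two confluency masks exceeded 70% of resting cells. Those masks were made with IncuCyte software from IncuCyte images of RAW-Dual macrophages treated overnight at 10 μM final. This is the basis of the viability score, which is confluency relative to resting cells.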
# [4] = agonist: CpG ODN 1826 0.5 ug/mL
Compound,"NF-kB reporter [1, 4]",NF-kB reporter ([1]; agonist: LPS 0.1 ug/mL),NF-kB reporter ([1]; agonist: MPLA […]),IRF reporter ([2]; agonist: 3'3'-cGAMP 10 ug/mL),IRF reporter ([2]; agonist: LPS 0.1 ug/mL),IRF reporter ([2]; agonist: MPLA […]),viability score [3]
Cc1nc(SCC(=O)N2CCCCCC2)[nH]c(=O)c1C,1.15 ± 0.077,1.17 ± 0.14,0.909 ± 0.04,1 ± 0.064,1.07 ± 0.14,0.977 ± 0.3,1 (active)
CCCc1nc(-c2ccccc2)c(-c2ccc(OC)c(OC)c2)c(=O)[nH]1,0.803 ± 0.067,0.844 ± 0.1,1.06 ± 0.1,0.933 ± 0.057,1.46 ± 0.084,1.78 ± 0.16,1.01 (active)
CC1CC(=O)C2=C(C1)OC(N)=C(C#N)C2c1cccc2ccccc12 (stereo not given),1.04 ± 0.059,1.06 ± 0.065,1.03 ± 0.11,0.988 ± 0.033,1.26 ± 0.088,1.24 ± 0.14,1 (active)
CCCCc1ncc(/C=C(\Cc2cccs2)C(=O)O)n1Cc1ccc(C(=O)O)cc1.CS(=O)(=O)O,1.08 ± 0.081,1.11 ± 0.055,1.03 ± 0.039,0.927 ± 0.062,0.973 ± 0.077,0.836 ± 0.079,1 (active)
COc1nc(C)cnc1NS(=O)(=O)c1cccnc1-c1ccc(-c2nnco2)cc1,0.964 ± 0.21,0.98 ± 0.18,1 ± 0.09,0.852 ± 0.047,0.982 ± 0.26,1.06 ± 0.24,0.979 (active)
CC(C)(C)NCC(O)COc1cccc2c1CCC(=O)N2.Cl (stereo not given),1.14 ± 0.17,1.12 ± 0.25,1.03 ± 0.12,0.941 ± 0.037,1.33 ± 0.26,1.03 ± 0.19,0.995 (active)
COc1cc(C=NNC(=O)c2ccc(OC)c(OC)c2)ccc1O,0.788 ± 0.32,0.838 ± 0.098,0.831 ± 0.066,0.83 ± 0.022,0.938 ± 0.15,1.15 ± 0.15,0.996 (active)
O=C(O)c1cc(Nc2ccnc3cc(Cl)ccc23)ccc1O,1.04 ± 0.082,1.02 ± 0.088,0.932 ± 0.044,0.963 ± 0.05,1.02 ± 0.056,0.96 ± 0.18,1 (active)
O=C(NN=Cc1c(O)ccc2ccccc12)c1ccccc1I,1.54 ± 0.47,1.11 ± 0.096,1.02 ± 0.099,0.847 ± 0.043,1.47 ± 0.15,1.55 ± 0.17,1 (active)
COC(CNS(=O)(=O)c1cccnc1)c1ccc(C)s1 (stereo not given),1.06 ± 0.073,0.992 ± 0.086,1.01 ± 0.096,1.01 ± 0.04,1.02 ± 0.048,0.958 ± 0.12,0.997 (active)
Cc1cccc(OCC(=O)Nc2cccc([N+](=O)[O-])c2)c1C,0.982 ± 0.16,1.17 ± 0.14,1.03 ± 0.11,0.947 ± 0.028,1.21 ± 0.23,1.24 ± 0.21,0.974 (active)
Fc1ccc(Nc2nc(NN=Cc3ccc(Cl)cc3)nc(N3CCCCC3)n2)cc1,1.02 ± 0.087,0.949 ± 0.13,1.01 ± 0.1,1 ± 0.032,1.14 ± 0.12,1.24 ± 0.2,1.05 (active)
O=C(Cc1ccc(Cl)cc1)Nc1ccc2oc(-c3c(F)c(F)c(F)c(F)c3F)nc2c1,0.931 ± 0.097,0.882 ± 0.12,0.696 ± 0.059,0.698 ± 0.028,1.32 ± 0.12,1.07 ± 0.11,1.01 (active)
Cc1nc(Nc2ncc(C(=O)Nc3c(C)cccc3Cl)s2)cc(N2CCN(CCO)CC2)n1.O,1.55 ± 0.37,0.307 ± 0.025,0.644 ± 0.041,0.0905 ± 0.0031,0.536 ± 0.063,0.656 ± 0.081,0.492 (inactive)
CCOC(=O)n1ccn(C)c1=S,1.26 ± 0.21,1.04 ± 0.33,0.909 ± 0.067,0.913 ± 0.03,1.18 ± 0.48,1.11 ± 0.09,0.992 (active)
O=C(NN=Cc1ccc([N+](=O)[O-])o1)c1ccc(O)cc1,2.16 ± 0.17,1.49 ± 0.097,1.62 ± 0.066,0.956 ± 0.063,1.77 ± 0.18,1.22 ± 0.22,0.938 (active)
CCN(CC)CCN1C(=O)C(O)=C(C(=O)c2ccc(Br)cc2)C1c1ccccc1F (stereo not given),0.741 ± 0.061,0.884 ± 0.1,0.985 ± 0.1,0.94 ± 0.045,1.14 ± 0.08,1.2 ± 0.15,1.01 (active)
Oc1c(Br)cc(C=NNc2nc3ccccc3s2)c(O)c1Br,0.957 ± 0.082,0.958 ± 0.098,1.08 ± 0.1,0.642 ± 0.069,1.35 ± 0.23,1.63 ± 0.44,1.03 (active)
C#CCN(C)Cc1ccccc1.Cl,0.99 ± 0.11,0.895 ± 0.059,0.98 ± 0.021,0.967 ± 0.075,1.01 ± 0.11,0.833 ± 0.2,0.999 (active)
CC(=O)c1cccc(NC(=O)CSc2nnc3c4ccccc4n(C)c3n2)c1,0.817 ± 0.063,0.835 ± 0.069,0.994 ± 0.091,0.904 ± 0.042,1.27 ± 0.11,1.41 ± 0.21,1.01 (active)
Cc1ccc(NC(=O)CN2C(=O)c3ccccc3C2=O)c(C(=O)O)c1,0.789 ± 0.077,0.894 ± 0.057,1.05 ± 0.091,0.982 ± 0.049,1.32 ± 0.098,1.5 ± 0.18,1.02 (active)
CN(C)c1ccc(C=C(C#N)c2nc(-c3cc4ccccc4oc3=O)cs2)cc1,0.972 ± 0.057,1.04 ± 0.13,0.955 ± 0.079,0.86 ± 0.03,1.36 ± 0.091,1.15 ± 0.24,1.01 (active)
O=C(NCCN1CCOCC1)c1ccc(F)cc1,1.11 ± 0.1,0.995 ± 0.094,1.01 ± 0.039,1.05 ± 0.17,1.03 ± 0.053,1 ± 0.12,0.986 (active)
COC(=O)C1=CN(CC2CCCO2)C=C(C(=O)OC)C1c1ccc2c(c1)OCO2 (stereo not given),1.03 ± 0.12,1.1 ± 0.093,1.02 ± 0.071,1.07 ± 0.036,1.46 ± 0.16,1.12 ± 0.089,1.01 (active)
CN(C)CCC=C1c2ccccc2CCc2ccccc21.Cl,0.903 ± 0.19,1.26 ± 0.48,1.21 ± 0.17,0.423 ± 0.017,1.31 ± 0.44,1.12 ± 0.084,0.412 (inactive)
